According to PubChem BioAssay (NCATS):
Inconclusive results are not listed. Activity calls are given as the source filed them. Unless noted, calls follow the shape of the dose curve; as a rule, active = well fitted curve in the direction sought with a large enough effect; inconclusive = small, poorly fitted or top-dose-only effect, or another doubt; inactive = no such curve, though single readings can be large; an effect the other way counts as inactive or inconclusive.

What was measured:
[1] = NCATS anti-infectives library activity on HEK293 viability as a counter-qHTS vs the C. elegans viability qHTS (AID 1745854);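 also: HEK293 cells exposed to compounds for 24 hr before the viability read; % is scaled to controls: 0 for no effect and ±100 for the full control effect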
In short: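 HEK293 cells (1,500/well) exposed 24 hr at 37C to 1:5 titrations, up to 41.7 uM final; counter-screen to a C. elegans viability qHTS. Viability by CellTiter-Glo luminescence after 10 min at room temperature; digitonin as control.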

[2] = Viability counterscreen for antagonist of constitutive androstane receptor (CAR) against the NCATS DSHEA and TCM libraries (AID 1794837);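 also: compound exposure lasted 24 h before viability reading; 0% is about no effect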
In short: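 Viability was measured by CellTiter-Fluor fluorescence (405/540 nm, 1 hr) in HepG2-CYP2B6-hCAR cells. Cells were co-treated 24 hr with 48 uM CITCO (final), antagonist mode, and test substances.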

[3] = Viability counterscreen for agonist of constitutive androstane receptor (CAR) against the NCATS DSHEA and TCM libraries (AID 1794838); also: 0% is about no effect
In short: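 Cell viability, from CellTiter-Fluor fluorescence (405/540 nm), was scored after a 24 h, 37C exposure of HepG2 cells carrying CYP2B6 reporter and hCAR to test substances in presence of 0.75 uM PK11195.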

[4] = biological target: Nuclear receptor subfamily 1 group I member 3 (Homo sapiens) (UniProt Q14994); assay: Primary qHTS for agonist of constitutive androstane receptor (CAR) against the NCATS DSHEA and TCM libraries (AID 1794839);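 also: HepG2 cells expressing human CAR with a CYP2B6 reporter plus PK11195 antagonist; luciferase reporter luminescence read with ONE-Glo; 0% is about no effect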
In short: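 Agonist mode in presence of hCAR antagonist PK11195 (0.75 µM final): test substances, 24 h, 37 °C, on HepG2-CYP2B6-hCAR cells. Same-well readouts: fluorescence viability, then ONE-Glo luminescence; CITCO as reference agonist.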

[5] = HepG2 viability counterscreen (readout 2: ATP content) against the NCATS DSHEA and TCM libraries (AID 1794840);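 also: HepG2 cells exposed to substances for about 24 h; 0% is about no effect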
In short: (§1)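 Readout 1: cellular protease activity, GF-AFC substrate (25 uM final, 30 min, fluorescence 380/510 nm). Readout 2: ATP content by CellTiter-Glo luminescence after 30 min at RT. Both follow ~24 h exposure of HepG2 cells (1,000/well) to substances.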

[6] = HepG2 viability counterscreen (readout 1: protease activity) against the NCATS DSHEA and TCM libraries (AID 1794841);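 also: cells exposed to compounds for about 24 h before the protease read; 0% is about no effect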
In short: as §1

[7] = biological target: Cytochrome P450 3A4 (Homo sapiens) (UniProt P08684); assay: qHTS for inhibitors of CYP3A4 against the NCATS DSHEA and TCM libraries (AID 1919971); also: potency is read from the fitted curve at half-maximal effect
In short: (§2)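 Luminescent P450-Glo format: compounds preincubated 15 min with enzyme and luciferin substrate, reaction run 30-45 min after NADPH regeneration solution. Intraplate controls: ketoconazole for CYP3A4 and CYP2C19, sulfaphenazole for CYP2C9.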

[8] = biological target: Cytochrome P450 2D6 (Homo sapiens) (UniProt P10635); assay: qHTS for inhibitors of CYP2D6 against the NCATS DSHEA and TCM libraries (AID 1919972); also: potency is read from the fitted curve at half-maximal effect
In short: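 Luminescent P450-Glo read-out of CYP2D6 turnover of a luciferin substrate after NADPH-driven reaction of 30-45 min at room temperature. Compounds were first preincubated 15 min with enzyme at titrated concentrations; quinidine was the intraplate control.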

[9] = biological target: Cytochrome P450 2C9 (Homo sapiens) (UniProt P11712); assay: qHTS for inhibitors of CYP2C9 against the NCATS DSHEA and TCM libraries (AID 1919973); also: potency is read from the fitted curve at half-maximal effect
In short: as §2

[10] = biological target: Cytochrome P450 2C19 (Homo sapiens) (UniProt P33261); assay: qHTS for inhibitors of CYP2C19 against the NCATS DSHEA and TCM libraries (AID 1919974);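 also: luminescence from luciferin released by CYP2C19 oxidation of a pro-luciferin substrate; potency is read from the fitted curve at half-maximal effect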
In short: as §2

[11] = qHTS Counterscreen for compound interference against the NCATS DSHEA and TCM libraries (AID 1919978); conditions: firefly luciferase detection reagent interference, luminescence;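 also: compounds preincubated with 1 µM D-luciferin or buffer before detection reagent; % of control where 0% means no effect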
In short: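 With 1 uM D-luciferin or phosphate buffer only, compounds at final 19.5 nM–39.8 uM were incubated for 15 min at room temperature. Luciferase detection reagent was then added, and luminescence was measured after a further 30 min at room temperature.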

[12] = Dual reporter qHTS for agonist of Pregnane X Receptor (hPXR) against the NCATS DSHEA and TCM libraries: Fluorescence readout (AID 1920058); also: 0% is about no effect
In short: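 hPXR-Luc HepG2 cells, 2000/well in charcoal-stripped serum, attached 5 h, dosed for ~24 h at 37 °C. Fluorescence read is CellTiter-Fluor viability (Ex/Em 405/540 nm); rifampicin positive, tetraoctyl ammonium bromide (92 µM) cytotoxicity controls.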

[13] = biological target: Nuclear receptor subfamily 1 group I member 2 (Homo sapiens) (UniProt O75469); assay: Dual reporter qHTS for agonist of Pregnane X Receptor (hPXR) against the NCATS DSHEA and TCM libraries: Luminescence readout (AID 1920059); also: 0% is about no effect
In short: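 hPXR-LucHepG2 cells in phenol red-free DMEM with 5% charcoal-stripped FBS, 2000 cells/well, attached 5 h, then exposed 24 h at 37C to compounds; rifampicin as positive agonist control (2.8 nM–92 uM). Luciferase luminescence read.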

[14] = biological target: Nuclear receptor subfamily 1 group I member 2 (Homo sapiens) (UniProt O75469); assay: Dual reporter qHTS for antagonist of Pregnane X Receptor (hPXR) against the NCATS DSHEA and TCM libraries: Luminescence Readout (AID 1920060);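 also: HepG2 cells carrying hPXR luciferase reporter stimulated with rifampicin at 2 µM; 0% is about no effect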
In short: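 HepG2 hPXR-Luc, 2000 cells/well, charcoal-stripped FBS medium; 5 h attach; RIF 2 uM final; 24 h 37C/5% CO2; CellTiter-Fluor 1 h, fluor 405/540; ONE-Glo 30 min RT, lum.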

[15] = NCATS anti-infectives library activity on the primary C. elegans qHTS viability assay (AID 1745855; calls by dose curve; also: potency is read from the fitted curve at half-maximal effect)
In short: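 Viability read-out is GFP fluorescence of PE254-GFP-FLuc C. elegans, measured by laser cytometry (488 nm) at day 0, 3 and 7. Ten L1 worms per well were incubated 7 days at 21 °C with compounds and bacterial capsules in S medium.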

[16] = biological target: Glutathione peroxidase 1 (Homo sapiens) (UniProt P07203); assay: Primary qHTS Assay for Inhibitors of Recombinant Selenoprotein Glutathione Peroxidase 1 (GPX1) (AID 1845191); also: nearly all actives have a fitted effect of over 65% in size
In short: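 Recombinant GPX1 (10 nM final) was preincubated with compound for 30 min at room temperature, then reacted with 1 mM GSH, 0.5 mM CHP, 0.5 mM NADPH and 100 nM glutathione reductase; NADPH fluorescence (340/450 nm) was read at 0 and 15 min.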

[17] = biological target: Phospholipid hydroperoxide glutathione peroxidase GPX4 (Homo sapiens) (UniProt P36969); assay: Primary qHTS Assay for Inhibitors of Recombinant Selenoprotein Glutathione Peroxidase 4 (GPX4) (AID 1845192); also: nearly all actives have a fitted effect of over 65% in size
In short: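 GR-coupled readout: 100 nM GR, 1 mM GSH, 0.5 mM NADPH; NADPH fluorescence (ex 340/em 450 nm) read at t=0 and after 15 min RT. GPX4 200 nM, preincubated 30 min with compound; substrate 0.5 mM CHP.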

Sequence of Glutathione peroxidase 1 (Homo sapiens) (P07203 whole entry, looked up): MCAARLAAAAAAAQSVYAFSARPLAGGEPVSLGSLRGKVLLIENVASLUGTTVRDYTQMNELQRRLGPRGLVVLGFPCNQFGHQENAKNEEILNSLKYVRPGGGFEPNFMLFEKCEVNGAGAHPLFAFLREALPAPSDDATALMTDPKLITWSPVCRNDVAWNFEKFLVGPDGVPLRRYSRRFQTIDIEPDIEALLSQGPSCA
Sequence of Nuclear receptor subfamily 1 group I member 2 (Homo sapiens) (O75469 whole entry, looked up): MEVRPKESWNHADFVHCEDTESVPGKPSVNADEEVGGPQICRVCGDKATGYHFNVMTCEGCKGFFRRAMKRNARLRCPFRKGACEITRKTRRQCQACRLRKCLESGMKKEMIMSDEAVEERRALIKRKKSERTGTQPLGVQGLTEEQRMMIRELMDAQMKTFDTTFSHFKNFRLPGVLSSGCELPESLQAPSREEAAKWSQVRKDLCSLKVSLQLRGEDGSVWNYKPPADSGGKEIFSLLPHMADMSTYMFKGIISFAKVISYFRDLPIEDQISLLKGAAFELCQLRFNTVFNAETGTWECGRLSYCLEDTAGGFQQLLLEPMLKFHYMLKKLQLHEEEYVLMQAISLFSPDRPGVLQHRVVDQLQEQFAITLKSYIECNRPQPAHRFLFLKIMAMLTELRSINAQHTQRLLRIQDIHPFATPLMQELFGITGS
Sequence of Cytochrome P450 2D6 (Homo sapiens) (P10635 whole entry, looked up): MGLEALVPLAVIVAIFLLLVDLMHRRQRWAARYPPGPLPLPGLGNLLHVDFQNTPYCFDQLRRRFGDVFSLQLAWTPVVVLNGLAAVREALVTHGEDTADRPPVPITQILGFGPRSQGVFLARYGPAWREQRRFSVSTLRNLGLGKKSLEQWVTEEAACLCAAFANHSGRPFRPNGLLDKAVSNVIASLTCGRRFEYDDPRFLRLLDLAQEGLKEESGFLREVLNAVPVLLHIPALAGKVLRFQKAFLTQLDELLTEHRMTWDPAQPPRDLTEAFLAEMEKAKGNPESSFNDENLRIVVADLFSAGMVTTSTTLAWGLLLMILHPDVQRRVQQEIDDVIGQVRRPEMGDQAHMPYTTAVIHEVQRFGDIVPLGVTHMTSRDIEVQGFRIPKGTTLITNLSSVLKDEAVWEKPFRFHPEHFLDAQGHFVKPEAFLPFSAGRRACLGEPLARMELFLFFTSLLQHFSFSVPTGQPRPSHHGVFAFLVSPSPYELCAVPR
Sequence of Nuclear receptor subfamily 1 group I member 3 (Homo sapiens) (Q14994 whole entry, looked up): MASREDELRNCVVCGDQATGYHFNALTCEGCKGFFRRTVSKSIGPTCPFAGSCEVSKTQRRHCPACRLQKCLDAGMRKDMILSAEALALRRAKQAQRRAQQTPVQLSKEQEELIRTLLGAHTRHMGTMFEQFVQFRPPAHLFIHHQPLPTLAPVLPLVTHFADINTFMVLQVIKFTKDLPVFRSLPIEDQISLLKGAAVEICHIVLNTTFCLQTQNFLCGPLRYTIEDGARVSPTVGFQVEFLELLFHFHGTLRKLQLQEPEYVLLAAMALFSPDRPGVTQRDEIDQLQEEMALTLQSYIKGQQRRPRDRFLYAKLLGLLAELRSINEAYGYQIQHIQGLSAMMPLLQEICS
Sequence of Cytochrome P450 3A4 (Homo sapiens) (P08684 whole entry, looked up): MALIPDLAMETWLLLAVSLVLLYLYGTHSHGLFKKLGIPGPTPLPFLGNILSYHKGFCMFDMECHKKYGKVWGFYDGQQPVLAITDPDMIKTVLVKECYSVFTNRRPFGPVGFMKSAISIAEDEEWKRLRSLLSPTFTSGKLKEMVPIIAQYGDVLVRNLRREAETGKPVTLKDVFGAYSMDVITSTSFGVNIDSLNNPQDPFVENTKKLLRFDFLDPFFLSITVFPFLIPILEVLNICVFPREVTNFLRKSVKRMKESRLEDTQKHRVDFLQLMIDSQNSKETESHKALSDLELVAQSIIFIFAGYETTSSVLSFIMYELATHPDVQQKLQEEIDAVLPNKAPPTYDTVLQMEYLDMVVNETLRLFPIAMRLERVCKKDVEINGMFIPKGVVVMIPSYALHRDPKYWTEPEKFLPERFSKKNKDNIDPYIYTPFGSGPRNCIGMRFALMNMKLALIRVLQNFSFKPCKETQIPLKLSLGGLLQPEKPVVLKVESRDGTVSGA
Sequence of Cytochrome P450 2C19 (Homo sapiens) (P33261 whole entry, looked up): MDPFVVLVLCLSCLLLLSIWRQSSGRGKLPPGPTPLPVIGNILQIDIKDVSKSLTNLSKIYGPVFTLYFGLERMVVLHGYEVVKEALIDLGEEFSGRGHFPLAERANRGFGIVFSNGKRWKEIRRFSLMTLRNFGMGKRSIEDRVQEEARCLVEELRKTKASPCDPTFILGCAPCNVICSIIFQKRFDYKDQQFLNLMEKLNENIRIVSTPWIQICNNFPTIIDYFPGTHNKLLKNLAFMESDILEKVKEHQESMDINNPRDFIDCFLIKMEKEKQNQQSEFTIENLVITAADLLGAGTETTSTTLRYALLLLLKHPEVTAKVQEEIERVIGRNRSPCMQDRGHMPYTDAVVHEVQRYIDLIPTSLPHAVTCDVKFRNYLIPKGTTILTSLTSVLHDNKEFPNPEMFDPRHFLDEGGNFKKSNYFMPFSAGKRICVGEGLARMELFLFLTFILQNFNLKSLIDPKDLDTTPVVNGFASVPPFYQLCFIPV
Sequence of Phospholipid hydroperoxide glutathione peroxidase GPX4 (Homo sapiens) (P36969 whole entry, looked up): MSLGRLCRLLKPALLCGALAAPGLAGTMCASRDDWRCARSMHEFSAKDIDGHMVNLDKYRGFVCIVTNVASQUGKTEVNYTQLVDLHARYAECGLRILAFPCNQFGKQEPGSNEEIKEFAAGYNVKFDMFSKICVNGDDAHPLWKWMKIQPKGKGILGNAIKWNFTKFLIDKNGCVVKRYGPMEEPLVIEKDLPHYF
Sequence of Cytochrome P450 2C9 (Homo sapiens) (P11712 whole entry, looked up): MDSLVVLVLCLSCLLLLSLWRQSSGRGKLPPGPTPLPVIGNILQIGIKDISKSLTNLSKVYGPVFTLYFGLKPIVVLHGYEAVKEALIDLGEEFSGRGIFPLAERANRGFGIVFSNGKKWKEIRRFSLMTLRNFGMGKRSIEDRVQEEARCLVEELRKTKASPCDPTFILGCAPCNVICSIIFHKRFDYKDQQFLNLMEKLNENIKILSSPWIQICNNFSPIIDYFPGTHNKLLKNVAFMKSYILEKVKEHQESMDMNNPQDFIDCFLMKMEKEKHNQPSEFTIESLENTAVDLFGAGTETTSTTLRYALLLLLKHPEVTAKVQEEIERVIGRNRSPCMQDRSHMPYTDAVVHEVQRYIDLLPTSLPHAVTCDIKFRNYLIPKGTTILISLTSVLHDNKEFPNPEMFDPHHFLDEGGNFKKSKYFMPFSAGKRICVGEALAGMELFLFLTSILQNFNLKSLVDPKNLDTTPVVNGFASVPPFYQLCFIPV

COc1cc(-c2oc3cc(O)cc(O)c3c(=O)c2O)ccc1O
active: Potency [7] 11.2 µM | Potency [8] 4.47 µM | Potency [9] 4.47 µM | Potency [10] 7.94 µM
inactive: Potency [1] | outcome [2] | outcome [3] | Potency [4] | outcome [5] | outcome [6] | max response [11] -5.64% | outcome [12] | Potency [13] | outcome [14]

Cn1c(=O)cc(N2CCC[C@@H](N)C2)n(Cc2ccccc2C#N)c1=O
inactive: Potency [1] | Potency [15] | Potency [16] | Potency [17]

C=C[C@@H]1C[C@]1(NC(=O)[C@@H]1C[C@@H](Oc2ncc(OC)c3ccc(Cl)cc23)CN1C(=O)[C@@H](NC(=O)OC(C)(C)C)C(C)(C)C)C(=O)NS(=O)(=O)C1CC1
active: Potency [15] 20.5 µM
inactive: Potency [1] | Potency [16]
